Shown are actives, neighbours in structure and some others; about 3.9% of the full set was active somewhere.
TPT1 inh: blocks Candida albicans tRNA 2'-phosphotransferase; recombinant caTPT1, FP RNA substrate dephosphorylation; inhibition, % at 5 µM; 0.81% of 300,000 active;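 active means inhibition above the mean of all tested compounds plus 3 SD, set per screening campaign, cut at about 24% in these data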;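 further: plate controls were DMSO alone for no effect and ferristatin control at 100 nM for full effect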
SKKanGAS inh: inhibitors of SKKanGAS S. pyogenes growth in kanamycin (SK-promoter or general growth effect) | BacTiter-Glo, 6 h | inhibition, % at 7.5 µM | 1.3% of 300,000 active;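 active means mean replicate score, as percent of positive control median, at least 50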;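 further: strain carries kanamycin resistance gene driven by streptokinase promoter and grows in 40 µg/ml kanamycin; loss of luminescence reflects streptokinase promoter inhibition or plain growth inhibition; 0% = median of DMSO wells and 100% = positive control at its reference dose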
WT yeast gro inh: growth inhibition of WT yeast, mitochondrial fusion screen | 2.1% of 190,000 active | inhibition, % at 10 µM | mitochondrial fusion phenotypic screen, WT strain | AID 1362; in the data active means inhibition above about 58%; tested in S. cerevisiae
Rtt109 HAT inh: blocks Candida albicans Rtt109/Vps75 acetyltransferase activity; Q5AAJ8; AID 540336; 0.16% of 330,000 active; inhibition, % at 34.9 µM; purified Rtt109/Vps75, ThioGlo CoA-SH fluorescence, 4 h;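 active means inhibition of at least 50% in every replicate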
Target sequence (Q5AAJ8 whole entry, looked up): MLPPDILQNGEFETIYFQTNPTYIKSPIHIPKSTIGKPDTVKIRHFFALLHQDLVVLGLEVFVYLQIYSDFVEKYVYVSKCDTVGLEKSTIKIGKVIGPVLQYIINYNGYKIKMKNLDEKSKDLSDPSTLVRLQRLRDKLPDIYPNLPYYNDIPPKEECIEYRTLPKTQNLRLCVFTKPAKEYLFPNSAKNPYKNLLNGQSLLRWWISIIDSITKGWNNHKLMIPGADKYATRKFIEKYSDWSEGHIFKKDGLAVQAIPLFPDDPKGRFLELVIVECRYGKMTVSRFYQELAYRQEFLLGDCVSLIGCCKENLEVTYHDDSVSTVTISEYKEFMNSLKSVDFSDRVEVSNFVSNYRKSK
Platelet DG rel: modulates dense granule release in human platelets; human platelet-rich plasma, SFLLRN dense granule ATP release, luminescence; inhibition, %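 (compounds screened at 7.5 µM in platelet-rich plasma)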; 0.22% of 300,000 active;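 active means mean replicate score, as percent of positive control, at or above 50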
PHOSPHO1 block: blocks human PHOSPHO1 phosphatase activity | recombinant PHOSPHO1, absorbance phosphatase assay | inhibition, % at 13.3 µM | 1.1% of 290,000 active; in the data active means inhibition above about 60%
The depositor's hits bear a star; ? = inconclusive; . = not tested or not shown.

SMILES	TPT1 inh	SKKanGAS inh	WT yeast gro inh	Rtt109 HAT inh	Platelet DG rel	PHOSPHO1 block
CCC1=NN(C(=O)c2cccc(Br)c2)C(O)(c2ccc(Br)cc2)C1 (stereo not drawn)	4	71*	42	.	-8	-9
Cc1ccc(S(=O)(=O)NNc2ccccc2)cc1	-4	2	-7	15	-5	27
O=[N+]([O-])c1ccc(/C=N/Nc2nc(-c3ccccc3)c3cc(Br)ccc3n2)o1	19	95*	73	-5	-3	15
O=C(NCc1ccc2c(c1)OCO2)c1cc2n(n1)C(C(F)(F)F)CC(c1ccc3c(c1)OCO3)N2 (stereo not drawn)	-3	4	10	-4	3	-17
CCOC(=O)c1sc(NC(=O)C(CC)Sc2nnc3c4ccccc4n(C(C)C)c3n2)nc1C (stereo not drawn)	.	.	10	-9	.	68*
CN(C)N1C(N)=C(C#N)C(c2ccc3c(c2)OCO3)C2=C1CCCC2=O (stereo not drawn)	0	-6	.	-1	-1	18
C=CCn1c(SCC(=O)Nc2ccc(S(N)(=O)=O)cc2)nnc1-c1cnccn1	-3	-2	.	9	-2	21
O=C(COC(=O)c1cc(Br)ccc1O)NC12CC3CC(CC(C3)C1)C2	.	.	.	3	.	.
COc1cccc(C(=O)O/N=C(\N)c2ccc(C)cc2)c1	0	9	.	7	9	35
Cc1ccc(C(=O)Nc2nc3ccccc3n2CCN2CCCC2)cc1	-1	18	11	-3	6	-7
CCOC(=O)c1c(-c2cccs2)csc1N	-1	-1	26	-14	5	-70
NS(=O)(=O)c1cccc(C(=O)NC2CCSc3ccccc32)c1 (stereo not drawn)	-2	-25	.	10	-2	14
O=c1[nH]c(Cc2cccc(C(F)(F)F)c2)nc2ccccc12	-2	6	.	.	-6	25
CCCc1nn(C)c2c(=O)[nH]c(-c3cc(S(=O)(=O)N(CCO)CCO)ccc3OCC)nc12	-1	14	.	-1	-9	63*
O=C1NC(=S)SC1=C1CCCCCC1	7	0	25	11	1	84*
Cc1ccc(C(=O)NC(C)c2nc3ccccc3n2CC(=O)Nc2c(C)cc(C)cc2C)cc1 (stereo not drawn)	1	4	.	.	4	45
O=C(NCCCN1C(=O)c2ccccc2C1=O)OCc1ccccc1	.	.	.	5	.	.
CC(=O)Nc1cccc(N2C(=O)CC(Cc3ccccc3)C2=O)c1 (stereo not drawn)	-5	-7	9	0	57*	-12
Cc1ccc(/C=C/C(=O)N2CCC(Cc3ccccc3)CC2)cc1	-1	-7	67*	-3	-19	-15
COc1ccc(N(C(=O)C(C)C)S(=O)(=O)c2cccs2)cc1	-3	4	-6	-2	-1	2
Nc1ncc(Br)cc1S(=O)(=O)NCCC(=O)NCCc1ccc(Cl)cc1	-3	-9	.	4	4	41
Cc1ccc(C2CC(c3ccco3)n3ncnc3N2)cc1 (stereo not drawn)	-1	-2	5	0	0	-2
COc1ccc(/C=N/NC(=O)c2cc(C(C)(C)C)[nH]n2)cc1COc1ccc(F)cc1F	-1	61*	0	11	-7	-4
CC(=O)C[C@@H](O)CC(=O)[C@@H]1OC(=O)CCCCCCCCc2ccccc21	.	.	.	1	.	.
O=C(O)/C=C/C(=O)c1c(-c2ccccc2)[nH]c2ccccc12	-2	-9	.	5	-8	-40
SMILES	TPT1 inh	SKKanGAS inh	WT yeast gro inh	Rtt109 HAT inh	Platelet DG rel	PHOSPHO1 block
Cc1ccc(COc2ccccc2-c2cc(C(=O)N/N=C/c3cccnc3)[nH]n2)cc1	1	63*	.	-9	0	33
O=C(Nc1nc2cc3c(cc2s1)OCCO3)c1ccc([N+](=O)[O-])o1	-2	?	.	-1	11	27
CC1CCCCC1NC(=O)CCn1ccc2cc(S(=O)(=O)N3CCCC3)ccc21 (stereo not drawn)	0	50*	.	10	4	11
CCn1c(C)nc2cc(C#N)ccc21	1	-12	-16	1	5	-83
COc1cc(/C=C/c2cc[n+](C)cc2)ccc1OCC(=O)Nc1ccc(Cl)c(Cl)c1	7	60*	.	-62	2	-77
CCOC(=O)/C(C#N)=C/c1cccc(C)c1	.	-6	.	4	-24	12
Cc1ccc(NC(=O)CCSc2nnc(C)s2)cc1	-1	-2	-2	-19	-1	-18
O=Cc1cc2ccccc2nc1SCc1ccc(Cl)c(Cl)c1	-4	45	19	-5	-3	22
O=c1[nH]c(=O)n(C2OC(CO)C(O)C2O)cc1N1CCOCC1 (stereo not drawn)	.	.	.	7	.	.
Cc1ccccc1-n1c(SCC(=O)N2CCN(c3ccccc3)CC2)nnc1-c1ccncc1	3	7	20	-5	1	66*
CC(C)Cn1c(-c2csc3ccccc23)n[nH]c1=S	3	-4	50	-22	1	106*
COc1ccc2c(c1)C(C)=CC(C)(C)N2S(=O)(=O)c1ccc(C)cc1	5	8	45	-5	-1	15
CCOc1ccc(NC(=O)CN(C)C(=O)C2CC(=O)N(c3ccc4c(c3)OCCO4)C2)cc1OCC (stereo not drawn)	-4	52*	.	-42	-1	.
CCc1nc2nc(C)c(NS(=O)(=O)c3ccc(C4CCCCC4)cc3)c(=O)n2[nH]1	1	6	.	12	-1	0
COc1cccc(C(C(=O)NC2CCCC2)N(CCC(C)C)C(=O)CCC(=O)Nc2cc(C)on2)c1 (stereo not drawn)	-3	5	.	50*	-9	14
CC(C)(C)c1ccc(-c2nc(-c3ccncc3)no2)cc1	-1	-15	62*	3	10	-10
CCOC(=O)c1[nH]c2ccc(OC)cc2c1NC(=O)C(C)N1CCC2(CC1)OCCO2 (stereo not drawn)	.	.	67*	.	.	23
CC1CCCN(C(=O)NC2CC(=O)N(c3ccc4c(c3)OCCO4)C2)C1 (stereo not drawn)	1	-5	.	-4	4	.
CCOC(=O)c1cn(C2CC2)c2c(F)c(F)c(F)cc2c1=O	-1	-20	0	2	-4	30
CCc1cc2c(SCC(=O)N(CC)c3c(N)n(Cc4ccccc4)c(=O)[nH]c3=O)ncnc2s1	8	-17	-2	-2	-4	68*
CCn1c(SCC(=O)c2cc(C)n(C)c2C)nnc1-c1ccccc1	-2	-3	7	4	10	62*
CN(C)c1ccc(/C=C/C(O)=C2/C(=O)N(C)C3(C)CC2c2ccccc2O3)cc1 (stereo not drawn)	188*	6	11	.	-1	59
CC(C)NC(=O)NC(=O)CSc1nnc(COc2ccccc2F)n1C(C)C1CC2CCC1C2 (stereo not drawn)	-3	51*	12	-2	-2	15
CCOc1ccccc1OCCCC(=O)ON=C(N)c1ccccc1	.	.	.	-5	.	.
Nc1c(C(=O)NC2CCCC2)sc2nc(-c3cccs3)ccc12	6	1	62*	-12	0	-18
COc1ccc(Cn2c(SCc3ccccc3C)nc3cc(OC)c(OC)cc3c2=N)cc1	2	60*	-1	10	2	38
COc1ccc(CNC(=S)Nc2cccc(OC)c2)cc1	-2	-1	.	1	1	24
c1ccc(-c2nn3c(Cn4cnc5ccccc54)nnc3s2)cc1	-1	-7	-15	7	6	66*

Compound activity as filed in PubChem.
